From PubChem BioAssay
Compounds with a hit are over-represented: about 1.2% of the library has one in this group of screens.
KAT2A inh – GCN5L2 (KAT2A) acetyltransferase inhibition | Potency, µM (top dose mostly 58.9 µM), most hits filed as inhibitors | Q92830 | GCN5L2 HAT assay, ThioGlo1 CoA-SH fluorescence | hit rate 0.21% among 390,000
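GCN5L2 (20 nM) in 50mM HEPES pH 7.5, 0.1mM EDTA, 0.01% Tween-20 preincubated 15 min with compounds at room temperature. Reaction started with H3(1-25) 75uM, acetyl-CoA 70uM, ThioGlo1 50uM; CoA-thiol fluorescence (Ex340/Em540) read at 0 and 20 min.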
TRb SRC2 PPI – TRbeta-SRC2 interaction inhibition; TRbeta-SRC2 peptide binding, fluorescence polarization; receptor liganded with 1 µM T3; hit rate 0.065% among 280,000; AID 1469; P10828; Potency, µM (top dose mostly 106 µM), most hits filed as inhibitors; also: nearly all actives have a fitted effect of over 50% in size
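Assay buffer: 20 mM Tris-HCl, 100 mM NaCl, 10% glycerol, 1 mM EDTA, 0.01% NP-40, 1 mM DTT, 1 uM T3, 5% DMSO; TRb LBD 0.6 uM, Texas Red SRC2 20 nM; FP after 5 hr.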
TR SRC2 fluor cs – counter-screen for TRb-SRC2 inhibitors: fluorescence interference; TRb/SRC2 Texas Red total fluorescence interference; Potency, µM (titrated, usually from 106 µM); hit rate 0.29% among 280,000; AID 1479; active = well fitted curve in either direction with a large enough effect; inconclusive = small, poorly fitted or top-dose-only effect
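Human TRb ligand-binding domain at 0.6 uM with 20 nM Texas Red SRC2 peptide in Tris buffer containing 1 uM T3 and 5% DMSO, incubated with compound 5 h at ambient temperature. Total fluorescence (555/632 nm) calculated as parallel + 2 × perpendicular.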
RGS12 GoLoco inh – RGS12 GoLoco-Gai1 interaction inhibition; P63096; Gai1:RGS12 GoLoco peptide FP, rhodamine, 10 min; Potency, µM (doses to about 61.6 µM), actives largely listed as inhibitors; hit rate 0.44% among 230,000; active = well fitted inhibition curve with a large enough effect, not every such curve was filed as active; inactive = no such curve, though single readings can be large or run the other way; also: nearly all actives have a fitted effect of over 30% in size
VDR inh – vitamin D3 receptor (human) inhibition. P11473. VDR-SRC2-3 peptide fluorescence polarization, 2 h. Potency, µM, most hits filed as inhibitors. hit rate 0.93% among 400,000. AID 504847
Target sequence (P11473 whole entry, looked up): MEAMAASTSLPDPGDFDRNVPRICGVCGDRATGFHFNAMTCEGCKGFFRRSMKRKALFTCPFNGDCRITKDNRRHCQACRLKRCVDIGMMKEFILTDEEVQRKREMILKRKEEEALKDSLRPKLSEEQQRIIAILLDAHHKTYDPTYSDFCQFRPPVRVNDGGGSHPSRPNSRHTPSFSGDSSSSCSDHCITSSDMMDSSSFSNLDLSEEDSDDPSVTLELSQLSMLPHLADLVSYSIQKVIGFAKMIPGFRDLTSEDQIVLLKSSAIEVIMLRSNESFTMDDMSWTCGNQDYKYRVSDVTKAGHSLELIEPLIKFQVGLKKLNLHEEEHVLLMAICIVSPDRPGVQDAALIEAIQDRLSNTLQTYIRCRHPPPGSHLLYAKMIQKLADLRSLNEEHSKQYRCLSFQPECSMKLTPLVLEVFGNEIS
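The screen uses fluorescence polarization to detect compounds that interfere with recruitment of the SRC2-3 coactivator peptide to VDR; plates are read after 2 h at room temperature.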
A number is an active result; i = inactive; ? = inconclusive; nt = not tested or not shown; [ ] = remark or other dose. Unless noted, calls follow the shape of the dose curve; as a rule, active = well fitted curve in the direction sought with a large enough effect; inconclusive = small, poorly fitted or top-dose-only effect, or another doubt; inactive = no such curve, though single readings can be large; an effect the other way counts as inactive or inconclusive.

SMILES	KAT2A inh	TRb SRC2 PPI	TR SRC2 fluor cs	RGS12 GoLoco inh	VDR inh
N/N=C1/c2ccccc2N[C@H]1OC(=O)Nc1ccccc1	nt	nt	nt	i[14.2 µM]	nt
Cc1noc(C)c1C(=O)N1CCC[C@@]2(CCN(Cc3ccccc3)C2)C1	i	nt	nt	i	i
COc1ccc(CCC(=O)O)c(O)c1	?	i	i	i	i
Cc1ccc(C)c(S(=O)(=O)c2nnn3c2nc(Nc2ccc(F)c(Cl)c2)c2sccc23)c1	i	i	i	nt	i
COCC(=O)N1CCC2(CCCN(c3ccc(-c4ccccc4)cc3)C2)CC1	i	nt	nt	i	50.1µM
Cn1c(=O)c([N+](=O)[O-])c(Cl)c2ccccc21	i	i	i	i	18µM
CC(C)(CO[C@H]1C[C@H]2CC[C@@]1(C)C2(C)C)[N+](=O)[O-]	nt	nt	nt	i[14.2 µM]	nt
COc1ccc(Cl)cc1NC(=O)CN1C(=O)C(C)(C)c2cc(S(=O)(=O)N3CCCCC3)ccc21	i	i	i	nt	i
COc1cc(Cl)c(S(=O)(=O)N2CCCC2)cc1Cl	i	i	i	i	i
CCC(O)OC(O)CC (configuration not stated)	nt	i[5.17e+03 µM]	i[5.17e+03 µM]	i	nt
Oc1ccc(Cl)cc1C1C=C(c2ccc3c(c2)OCO3)NC(c2ccc(Br)cc2)N1 (configuration not stated)	nt	nt	nt	nt	i
CCCN1CCN(C(=O)c2oc3ccccc3c2NC(=O)COc2ccc(OC)cc2)CC1	i	nt	nt	nt	20µM
CN(C)/C=C1\SC(=S)N(c2ccc(Br)cc2)C1=O	i	?	32µM[fluorescent]	i	i
Nc1nc(SCC(=O)Nc2ccc(Br)cc2Br)n[nH]1	i	nt	nt	nt	i
CCOC(=O)[C@@H](N)CS	i	i	i	i	40µM
CCCCCCn1c(=O)[nH]c2nc3cc(N)c(C)cc3nc2c1=O	i	i	i	i	?
Cc1cccc(N2CCN(C(=O)c3ccc4c(c3)NC(=O)C(CSCc3cccc(F)c3)N4)CC2C)c1 (configuration not stated)	14.1µM	nt	nt	nt	?
O=C(Nc1nnc(S(=O)(=O)N2CCCCC2)s1)c1ccc(F)cc1	i	i	100µM[quencher]	nt	i
COCc1cc(O)c(O)c(O)c1-c1c(COC)cc(O)c(O)c1O	i	i	i	i	16µM
O=S(=O)(Nc1ccc(-c2ccc(N3CCCCCC3)nn2)cc1)c1cccc(C(F)(F)F)c1	i	i	3162µM[quencher]	nt	i
Cc1cc(/C=C/c2ccc3cc(N(C)C)ccc3[n+]2C)c(C)n1-c1ccccc1	?	?	40µM[fluorescent]	i	nt
CC1(C)C(=O)C=C[C@@]2(C)C1C=C[C@@]1(C)C2CC[C@@]2(C)C(c3ccoc3)OC(=O)C3OC312 (some centres not stated)	i	i	i	i	3.5µM
CCOC(=O)c1sc(=S)n(C)c1NC(=O)c1ccccc1	i	i	i	i	79.4µM
O=C(O)c1ccccc1NS(=O)(=O)c1ccc(NNC(=S)Nc2ccc(OC(F)F)cc2)c([N+](=O)[O-])c1	22.4µM	i	?	i	?
COc1ccccc1NC(=O)C1=C(C)Nc2c(C(=O)Nc3cccc(C)c3)cnn2C1c1ccccc1C (configuration not stated)	28.2µM	i	i	nt	i
SMILES	KAT2A inh	TRb SRC2 PPI	TR SRC2 fluor cs	RGS12 GoLoco inh	VDR inh
C=CCOc1cccc(/C=C\c2nc(O)c([N+](=O)[O-])c(=O)[nH]2)c1	i	nt	nt	nt	14µM
c1ccc2c(c1)CN1CCCC1=N2	i	i	i	i	i
CCc1nnc(NC(=O)C2CCCN(C(=O)c3ccoc3)C2)s1 (configuration not stated)	nt	nt	nt	nt	i
CCCOc1ccc(/C=C/C(=O)Nc2sc(C)c(C)c2C(=O)OCC)cc1OC	?	i	?	nt	16µM
OC(COCc1ccccc1)COCc1ccccc1	nt	nt	nt	nt	i
CCCC(=O)O[C@]1(C(=O)CCl)[C@H](C)C[C@@H]2[C@H]3CCC4=CC(=O)C=C[C@]4(C)[C@@]3(F)C(=O)C[C@@]21C	i	nt	nt	nt	i
COc1ccc(C(=O)/C(=C\c2ccco2)N2C=CC=CC2=C(C#N)C#N)cc1	i	i	i	i	39.8µM
Cc1nc(C#N)c(N/N=C/c2c(F)cccc2Cl)o1	i	i	i	i	79µM
O=C(Cc1ccccc1)NC1(O)C(=O)c2ccccc2C1=O	i	i	i	i	35.5µM
S=C(Nc1ccccc1)N1N=C(c2cccs2)CC1c1cccs1 (configuration not stated)	i	i	i	i	79µM
C[C@@H]1CC2(OC(O)[C@]3(C)O[C@H]23)O[C@H]2C[C@@]3(C)[C@@H]4CC[C@H]5C(C)(C)C(O[C@@H]6OC[C@@H](O)[C@H](O)[C@H]6O)CC[C@@]56C[C@@]46CC[C@]3(C)[C@@H]12 (some centres not stated)	nt	i	i	i	nt
